Experiment [1] is described as follows: NCI Yeast Anticancer Drug Screen. Data for the rad50 strain (AID 155).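 Note: 0% = growth of vehicle-only cultures of the same strain.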 To be noted: S. cerevisiae rad50 strain growth inhibition, hits give high values. The essentials: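 Cells are treated with compound, grown, and their growth is then scored against vehicle-only cultures of the same repair-deficient yeast strain.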
The nature of experiment [2]: NCI Yeast Anticancer Drug Screen. Data for the mec2-1 strain (AID 157). To be noted: S. cerevisiae mec2-1 strain, hits give high values. The essentials: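 Yeast mec2-1 mutant treated with compound. Readout: growth inhibition vs vehicle controls.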
Experiment [3] in a line: NCI Yeast Anticancer Drug Screen. Data for the sgs1 mgt1 strain (AID 161).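 Note: 0% = growth of cultures given vehicle only.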 Conditions: S. cerevisiae sgs1 mgt1 strain, hits give high values. The essentials: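 Read-out: growth inhibition vs vehicle controls. Cells: mutant yeast strain deficient in DNA damage repair.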
Experiment [4] can be described thus: NCI Yeast Anticancer Drug Screen. Data for the cln2 rad14 strain (AID 165).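 Note: 0% = growth equal to vehicle treated cultures.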 Conditions: S. cerevisiae cln2 rad14 strain, hits give high values. The essentials: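 cln2 rad14 yeast strain; compound exposure; growth inhibition read vs vehicle controls.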
The nature of experiment [5]: NCI Yeast Anticancer Drug Screen. Data for the bub3 strain (AID 167). Conditions: S. cerevisiae bub3 mutant strain, hits give high values. In outline: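 Part of a panel of yeast mutants defective in DNA damage repair or cell cycle regulation. Each strain is grown with compound, and inhibition is calculated relative to solvent-treated cultures.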
Experiment [6] can be described thus: NCI Yeast Anticancer Drug Screen. Data for the mlh1 rad18 strain (AID 175). To be noted: S. cerevisiae mlh1 rad18 strain growth inhibition, hits give high values. The essentials:
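Yeast w/ defined DNA-repair lesions; compound exposure; growth vs vehicle controls → % inhibition.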

Setting [7] is: at 5.0 µM (retest, dose inferred, filed as 0.5).
Where [8] appears, read: at 50.0 µM (retest, dose inferred, filed as 5.0).

The panel holds about 79,000 compounds, 15% with a hit somewhere; the sample as a whole holds those more often. Values without a mark were called inactive. Calls of active or inactive are those of the source. Cut-off read from the data, not from the text of the source: active = growth inhibition above about 70%; inactive = the rest.

Regarding `[Au+].[Au+].[Au+].[c-]1nccn1Cc1ccccc1.[c-]1nccn1Cc1ccccc1.[c-]1nccn1Cc1ccccc1`, the growth inhibition in experiment [1] (setting [7]) is 13%; in experiment [1] (setting [8]) it was 97% (active); in experiment [1] (at 50.0 µM) it was 76.6% (active); in experiment [2] (setting [7]) it was 11%; in experiment [2] (setting [8]), 98% (active); in experiment [2] (at 50.0 µM), 88.2% (active). The growth inhibition in experiment [3] (setting [7]) was 29%; in experiment [3] (setting [8]), 97% (active); in experiment [3] (at 50.0 µM) it was 88.9% (active); in experiment [4] (setting [7]), 12%; in experiment [4] (setting [8]), 97% (active); in experiment [4] (at 50.0 µM) it was 88.8% (active). Further, the growth inhibition was 18% in experiment [5] (setting [7]); 98% (active) in experiment [5] (setting [8]); 84.3% (active) in experiment [5] (at 50.0 µM); 57% in experiment [6] (setting [7]); 96% (active) in experiment [6] (setting [8]); 90.9% (active) in experiment [6] (at 50.0 µM).

As to `O=C1C(CCl)(CCl)CCC12CNC(Cl)(Cl)C2` (configuration not stated), the growth inhibition in experiment [1] (setting [7]) was -1%; in experiment [1] (setting [8]), 0%; in experiment [1] (at 50.0 µM) it was 6.8%; in experiment [2] (setting [7]), -1%; in experiment [2] (setting [8]), 4%; in experiment [2] (at 50.0 µM), 15.8%. The growth inhibition in experiment [3] (setting [7]) is 1%; in experiment [3] (setting [8]) it was 0%; in experiment [3] (at 50.0 µM) it was 21.6%; in experiment [4] (setting [7]) it was 1%; in experiment [4] (setting [8]) it was 5%; in experiment [4] (at 50.0 µM) it was 39.6%. For the same compound, the growth inhibition in experiment [5] (setting [7]) is -3%; in experiment [5] (setting [8]) it was -5%; in experiment [5] (at 50.0 µM), 23.2%; in experiment [6] (setting [7]), -1%; in experiment [6] (setting [8]), 0%; in experiment [6] (at 50.0 µM), 28.8%.

As to `CC12OOC(c3ccccc31)c1c2ccc2ccccc12` (configuration not stated), the growth inhibition in experiment [1] (setting [7]) is 62%; in experiment [1] (setting [8]), 98% (active); in experiment [1] (at 50.0 µM), 86% (active); in experiment [2] (setting [7]), 94% (active); in experiment [2] (setting [8]), 99% (active); in experiment [2] (at 50.0 µM), 93.5% (active). The growth inhibition was 92% (active) in experiment [3] (setting [7]); 99% (active) in experiment [3] (setting [8]); 90% (active) in experiment [3] (at 50.0 µM); 71% (active) in experiment [4] (setting [7]); 99% (active) in experiment [4] (setting [8]); 88.5% (active) in experiment [4] (at 50.0 µM). Also, the growth inhibition is 97% (active) in experiment [5] (setting [7]); 97% (active) in experiment [5] (setting [8]); 90.5% (active) in experiment [5] (at 50.0 µM); 90% (active) in experiment [6] (setting [7]); 97% (active) in experiment [6] (setting [8]); 90.2% (active) in experiment [6] (at 50.0 µM).

As for `C[CH2][Sn]([Cl])([CH2]C)[CH2]C`, the growth inhibition in experiment [1] (setting [7]) is 7%; in experiment [1] (setting [8]) it was 87% (active); in experiment [1] (at 50.0 µM) it was 98.3% (active); in experiment [2] (setting [7]), 0%; in experiment [2] (setting [8]) it was 84% (active); in experiment [2] (at 50.0 µM) it was 98.1% (active). Also, the growth inhibition in experiment [3] (setting [7]) was 0%; in experiment [3] (setting [8]), 91% (active); in experiment [3] (at 50.0 µM) it was 97.3% (active); in experiment [4] (setting [7]), -6%; in experiment [4] (setting [8]), 60%; in experiment [4] (at 50.0 µM), 80.8% (active). Besides, the growth inhibition in experiment [5] (setting [7]) was -18%; in experiment [5] (setting [8]) it was 83% (active); in experiment [5] (at 50.0 µM) it was 98.2% (active); in experiment [6] (setting [7]), 2%; in experiment [6] (setting [8]), 92% (active); in experiment [6] (at 50.0 µM), 98.2% (active).

With `C[C@]12CCCC[C@@H]1CC[C@@H]1[C@@H]2C(=O)C[C@@]2(C)[C@H]1CC[C@]2(C)O`, the growth inhibition is 6% in experiment [1] (setting [7]); 97% (active) in experiment [1] (setting [8]); 60.4% in experiment [1] (at 50.0 µM); 0% in experiment [2] (setting [7]); 99% (active) in experiment [2] (setting [8]); 99% (active) in experiment [2] (at 50.0 µM). The growth inhibition was 0% in experiment [3] (setting [7]); 99% (active) in experiment [3] (setting [8]); 50.3% in experiment [3] (at 50.0 µM); 0% in experiment [4] (setting [7]); 97% (active) in experiment [4] (setting [8]); 20.6% in experiment [4] (at 50.0 µM). The growth inhibition is -4% in experiment [5] (setting [7]); 80% (active) in experiment [5] (setting [8]); 53% in experiment [5] (at 50.0 µM); 30% in experiment [6] (setting [7]); 99% (active) in experiment [6] (setting [8]); 98% (active) in experiment [6] (at 50.0 µM).

In the case of `CCCCCCCC[N+]12CN3CN(CN(C3)C1)C2`, the growth inhibition in experiment [1] (setting [7]) is -5%; in experiment [1] (setting [8]), -21%; in experiment [1] (at 50.0 µM), 1.75%; in experiment [2] (setting [7]) it was -2%; in experiment [2] (setting [8]), -33%; in experiment [2] (at 50.0 µM), 4.1%. The growth inhibition is -6% in experiment [3] (setting [7]); -28% in experiment [3] (setting [8]); 7.75% in experiment [3] (at 50.0 µM); 2% in experiment [4] (setting [7]); -38% in experiment [4] (setting [8]); 30.4% in experiment [4] (at 50.0 µM). Also, the growth inhibition was 1% in experiment [5] (setting [7]); -25% in experiment [5] (setting [8]); 31.8% in experiment [5] (at 50.0 µM); -1% in experiment [6] (setting [7]); -26% in experiment [6] (setting [8]); 16.9% in experiment [6] (at 50.0 µM).

`O=[N+]([O-])/C=C/c1c(Cl)cccc1Cl`: the growth inhibition is 99% (active) in experiment [1] (setting [7]); 99% (active) in experiment [1] (setting [8]); 99.2% (active) in experiment [1] (at 50.0 µM); 100% (active) in experiment [2] (setting [7]); 100% (active) in experiment [2] (setting [8]); 99.2% (active) in experiment [2] (at 50.0 µM). In addition, the growth inhibition in experiment [3] (setting [7]) was 99% (active); in experiment [3] (setting [8]), 99% (active); in experiment [3] (at 50.0 µM), 99.3% (active); in experiment [4] (setting [7]), 99% (active); in experiment [4] (setting [8]), 99% (active); in experiment [4] (at 50.0 µM), 98% (active). The growth inhibition is 100% (active) in experiment [5] (setting [7]); 99% (active) in experiment [5] (setting [8]); 99.3% (active) in experiment [5] (at 50.0 µM); 99% (active) in experiment [6] (setting [7]); 99% (active) in experiment [6] (setting [8]); 99.2% (active) in experiment [6] (at 50.0 µM).

In the case of `IC(I)=C(I)I`, the growth inhibition is 98% (active) in experiment [1] (setting [7]); 93% (active) in experiment [1] (setting [8]); 88.5% (active) in experiment [1] (at 50.0 µM); 100% (active) in experiment [2] (setting [7]); 96% (active) in experiment [2] (setting [8]); 92.2% (active) in experiment [2] (at 50.0 µM). Further, the growth inhibition in experiment [3] (setting [7]) is 99% (active); in experiment [3] (setting [8]), 96% (active); in experiment [3] (at 50.0 µM), 91.9% (active); in experiment [4] (setting [7]), 99% (active); in experiment [4] (setting [8]), 96% (active); in experiment [4] (at 50.0 µM), 90.8% (active). The growth inhibition was 100% (active) in experiment [5] (setting [7]); 95% (active) in experiment [5] (setting [8]); 90% (active) in experiment [5] (at 50.0 µM); 99% (active) in experiment [6] (setting [7]); 91% (active) in experiment [6] (setting [8]); 90.1% (active) in experiment [6] (at 50.0 µM).

On to `c1cc2n[pH]nc2cn1` (configuration not stated), for which the growth inhibition is -10% in experiment [1] (setting [7]); 5% in experiment [1] (setting [8]); 5.55% in experiment [1] (at 50.0 µM); -3% in experiment [2] (setting [7]); -8% in experiment [2] (setting [8]); 11.2% in experiment [2] (at 50.0 µM). The growth inhibition in experiment [3] (setting [7]) was -2%; in experiment [3] (setting [8]) it was -6%; in experiment [3] (at 50.0 µM), 21.2%; in experiment [4] (setting [7]), 5%; in experiment [4] (setting [8]), -8%; in experiment [4] (at 50.0 µM) it was 1.2%. In addition, the growth inhibition was -1% in experiment [5] (setting [7]); 2% in experiment [5] (setting [8]); 11.6% in experiment [5] (at 50.0 µM); 6% in experiment [6] (setting [7]); 6% in experiment [6] (setting [8]); 43.5% in experiment [6] (at 50.0 µM).
